{
  "source": "PubChem BioAssay AID743364",
  "about": "(National Center for Advancing Translational Sciences (NCATS), 2014)",
  "note": "The source made the active and inactive calls. The call rests on the fitted dose curve; in most records, active means well fitted curve in the direction sought with a large enough effect; inactive means no such curve, though single readings can be large or run the other way.",
  "data": [
    {"assay": "qHTS profiling of inhibitors of Plasmodium falciparum (3D7) proliferation (acoustic dispense)", "conditions": "P. falciparum 3D7 in erythrocytes, SYBR Green, 72 h; series mostly up to 49.8 µM", "source_text": "Plasmodium falciparum is a virulent malarial parasite that kills 1-2 million people worldwide each year. Transmitted by mosquitoes, the sporozoite form of the parasite enters the blood stream to infect hepatocytes, where they become merozoites that infect red blood cells (erythrocytes). Within erythrocytes, merozoites begin a […] cycle of growth and division, after which the parasite is released to infect new red blood cells. Gametocytes, which form within erythrocytes as well, circulate in the bloodstream and are ingested by the mosquito, thereby completing the life cycle. To profile malarial isolates for differential chemical responses and to identify inhibitors of malarial growth, an assay that measures P. falciparum growth and replication within erythrocytes was employed. This assay uses a DNA binding fluorescent dye (SYBR Green) to detect parasite DNA following cell lysis. Because mature erythrocytes lack DNA, only Plasmodium-derived DNA is detected.\nThe SYBR Green viability assay was adapted from a method described previously (Plouffe et al., 2008). For screening 3 ul culture medium was dispensed into 1536 well black clear bottom plates (Aurora Biotechnologies) using a Multidrop Combi (Thermo Fisher Scientific Inc.), 23 nL of compounds in DMSO were added by an acoustic dispenser (EDC Biosystems), and 5 ul of erythrocytes infected with P. falciparum (0.3% parasitemia, 2.5% hematocrit final concentration) were added. The plates were incubated at 37 C in a humidified incubator in 5% CO2 for 72 h, and 2 ul lysis buffer (20 mM Tris HCl, 10 mM EDTA, 0.16% saponin, 1.6% triton X, 10X SYBR Green I supplied as 10,000X […] by Invitrogen) was added to each well. The plates were mixed for 25 sec with gentle shaking and incubated overnight at room temperature in the dark. The following morning, fluorescence intensity at 485(14) nm excitation and 535(25) nm emission wavelengths was measured on an EnVision (Perkin Elmer) plate reader. Plate reads were normalized relative to the control inhibitor (0.29 uM artemisinin) and vehicle (DMSO) wells present on each plate and then corrected by an algorithm using vehicle-only control plates at the beginning and end of the compound plate stack.", "values": [
      {"smiles": "O=C(C[C@@H]1NCCC[C@@H]1O)Cn1cnc2ccccc2c1=O", "outcome": "inactive"},
      {"smiles": "O=c1[nH]c2ccc(Cl)cc2c(N[C@@H]2CN3CCC2CC3)c1-c1nc2ccccc2[nH]1", "outcome": "inactive"},
      {"smiles": "C[C@@H]1C[C@@H]([C@H](O)CC2CC(=O)NC(=O)C2)C(=O)[C@@H](C)C1", "outcome": "inactive"},
      {"smiles": "CC1=C(O)C(=O)C=C2C1=CC=C1[C@@]2(C)CC[C@@]2(C)[C@@H]3C[C@](C)(C(=O)O)CC[C@]3(C)CC[C@]12C", "outcome": "inactive"},
      {"smiles": "CN1C(=O)C[C@H](C(=O)N[C@@H](Cc2cnc[nH]2)C(=O)N2CCC[C@@H]2C(N)=O)NC1=O", "outcome": "inactive"},
      {"smiles": "C[C@]12O[C@H](C[C@@]1(O)C(=O)O)n1c3ccccc3c3c4c(c5c6ccccc6n2c5c31)CNC4=O", "activity change": "0.751% [at 4.15 µM] (inactive)"},
      {"smiles": "CC=C(C)C(=O)N[C@@H](c1ccccc1)[C@@H](O)C(=O)O[C@H]1C[C@@]2(O)[C@@H](OC(=O)c3ccccc3)[C@@H]3[C@]4(OC(C)=O)CO[C@@H]4C[C@H](O)[C@@]3(C)C(=O)[C@H](OC(C)=O)C(=C1C)C2(C)C", "outcome": "inactive"},
      {"smiles": "COC(=O)[C@@]1(OC)C[C@@H]2O[C@@]1(C)n1c3ccccc3c3c4c(c5c6ccccc6n2c5c31)C(=O)N(C)C4", "outcome": "inactive"},
      {"smiles": "CC(=Cc1csc(C)n1)[C@@H]1C[C@H]2O[C@@H]2CCC[C@H](C)[C@@H](O)[C@@H](C)C(=O)C(C)(C)[C@@H](O)CC(=O)O1", "outcome": "inactive"},
      {"smiles": "CC(=O)N(O)CCCP(=O)(O)O", "outcome": "inactive"},
      {"smiles": "COC1=CC(C)=C[C@@H](C)[C@@H](O)[C@@H](C)CC(C)=CC=C[C@H](OC)[C@H]([C@@H](C)[C@@H](O)[C@H](C)[C@@]2(O)C[C@@H](O)[C@H](C)[C@@H](C(C)C)O2)OC1=O", "outcome": "inactive"},
      {"smiles": "CC(=O)Nc1nnc(S(N)(=O)=O)s1", "outcome": "inactive"},
      {"smiles": "C[C@H]1CCCC=CC2C[C@H](O)C[C@@H]2[C@H](O)C=CC(=O)O1", "note": "(stereo not given in full)", "outcome": "inactive"},
      {"smiles": "CC(C)(N)CNC(=O)CC1CCC2(CC1)OOC1(O2)C2CC3CC(C2)CC1C3", "note": "(stereo not given)", "outcome": "inactive"},
      {"smiles": "CO[C@H]1CCC(O[C@H]2C[C@H]([C@]3(C)CC[C@]4(C[C@H](O)[C@@H](C)[C@@H]([C@@H](C)C=C(C)C(=O)[C@H](C)C[C@H](C)C(=O)O)O4)O3)O[C@]3(O[C@@H]([C@H]4O[C@@](O)(CO)[C@H](C)C[C@H]4C)C[C@H]3C)[C@H]2C)O[C@H]1C", "note": "(stereo not given in full)", "outcome": "inactive"}
    ]}
  ]
}
